Our source for the z-score and composite z-score values is PubChem BioAssay.

The source made the active and inactive calls.

Assay [1] can be described thus: E. coli DRC41 culture turbidity changes, primary screen, E. coli filamentation inducer project, strain DRC41, OD650, 48 h (AID 1152).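 Note: E. coli MC1000 strain DRC41 lacking acrAB efflux pump and sulA.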 The note with it: E. coli DRC41 (acrAB sulA), higher = more signal, called active from +8 up or from −8 down.
The nature of assay [2]: small-molecule binders of probe aLefty1, primary screen, biochemical, small-molecule microarray, 635/667 nm fluorescence (AID 1153).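 Note: score merges spot fluorescence with signal-to-noise ratio from the scanned slide images.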 The following applies: higher = more signal.
A short description of assay [3]: PSAC antagonists in infected red cells, primary screen, cell-based, P. falciparum Indochina, OD700, 1 h (AID 1154). The following applies: P. falciparum Indochina infected RBC osmotic lysis, higher = more signal, called active from +8 up or from −8 down.
Assay [4] can be described thus: PSAC antagonists in infected red cells, primary screen, cell-based, P. falciparum Indochina, OD700, 2 h (AID 1155).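 Note: lysis reports solute entry through the parasite surface anion channel PSAC; channel blockers reduce lysis of infected cells.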 The following applies: P. falciparum Indochina infected erythrocytes, osmotic lysis OD700; higher = more signal, called active from +8 up or from −8 down.
Assay [5] can be described thus: osmotic lysis modulators in infected erythrocytes, primary screen, PSAC antagonist project, cell-based, P. falciparum Indochina, OD700, 3 h (AID 1156). The following applies: higher = more signal, called active from +8 up or from −8 down.
Assay [6] in a line: PSAC antagonists in infected red cells, primary screen, cell-based, P. falciparum Indochina, OD700, 18 h (AID 1157). The following applies: P. falciparum Indochina infected erythrocytes, osmotic lysis OD700, 18 h; higher = more signal, called active from +8 up or from −8 down.
Assay [7] is described as follows: modulators of S6 phosphorylation in cells, primary screen, cell-based, A549, cytoblot, luminescence, serum-stimulated (AID 1158).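 Note: serum-stimulated A549 lung adenocarcinoma cells; signal is phosphorylated S6 detected by cytoblot immunostaining with HRP secondary.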 The note with it: A549 phospho-S6 cytoblot, 5 h, higher = more signal.
In assay [8] the target is NADPH oxidase 2 (Homo sapiens) (UniProt P04839). Kind of assay: NOX2-dependent H2O2 signal modulators, primary screen, NOX inhibitor project, cell-based, HEK293-NOX2, PMA-stimulated, Amplex Red fluorescence (AID 1159). Note: test concentration not given here. The following applies: 45 min, higher = more signal, called active from +8 up or from −8 down.
Sequence of NADPH oxidase 2 (Homo sapiens) (P04839 whole entry, looked up): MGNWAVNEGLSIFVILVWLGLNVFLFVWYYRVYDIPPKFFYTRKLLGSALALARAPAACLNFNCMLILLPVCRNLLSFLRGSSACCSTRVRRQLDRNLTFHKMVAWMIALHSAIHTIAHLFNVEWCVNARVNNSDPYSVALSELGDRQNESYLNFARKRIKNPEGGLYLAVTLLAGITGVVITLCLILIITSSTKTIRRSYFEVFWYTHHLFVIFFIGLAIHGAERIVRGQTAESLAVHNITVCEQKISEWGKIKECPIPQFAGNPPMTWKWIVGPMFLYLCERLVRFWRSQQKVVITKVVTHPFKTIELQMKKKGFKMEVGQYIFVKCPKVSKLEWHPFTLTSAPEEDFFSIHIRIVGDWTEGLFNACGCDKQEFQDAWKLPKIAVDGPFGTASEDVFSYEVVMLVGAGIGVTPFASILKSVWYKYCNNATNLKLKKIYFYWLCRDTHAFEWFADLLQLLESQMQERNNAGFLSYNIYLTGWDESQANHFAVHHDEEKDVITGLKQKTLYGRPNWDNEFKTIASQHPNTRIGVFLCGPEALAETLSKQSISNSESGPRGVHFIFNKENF
The target in assay [9] is NADPH oxidase 4 (Homo sapiens) (UniProt Q9NPH5). As to the kind of experiment: NOX4-dependent H2O2 signal modulators, primary screen, NOX inhibitor project, cell-based, HEK293-NOX4, tetracycline-induced, Amplex Red fluorescence (AID 1160). The following applies: 45 min, higher = more signal, called active from +8 up or from −8 down.
Sequence of NADPH oxidase 4 (Homo sapiens) (Q9NPH5 whole entry, looked up): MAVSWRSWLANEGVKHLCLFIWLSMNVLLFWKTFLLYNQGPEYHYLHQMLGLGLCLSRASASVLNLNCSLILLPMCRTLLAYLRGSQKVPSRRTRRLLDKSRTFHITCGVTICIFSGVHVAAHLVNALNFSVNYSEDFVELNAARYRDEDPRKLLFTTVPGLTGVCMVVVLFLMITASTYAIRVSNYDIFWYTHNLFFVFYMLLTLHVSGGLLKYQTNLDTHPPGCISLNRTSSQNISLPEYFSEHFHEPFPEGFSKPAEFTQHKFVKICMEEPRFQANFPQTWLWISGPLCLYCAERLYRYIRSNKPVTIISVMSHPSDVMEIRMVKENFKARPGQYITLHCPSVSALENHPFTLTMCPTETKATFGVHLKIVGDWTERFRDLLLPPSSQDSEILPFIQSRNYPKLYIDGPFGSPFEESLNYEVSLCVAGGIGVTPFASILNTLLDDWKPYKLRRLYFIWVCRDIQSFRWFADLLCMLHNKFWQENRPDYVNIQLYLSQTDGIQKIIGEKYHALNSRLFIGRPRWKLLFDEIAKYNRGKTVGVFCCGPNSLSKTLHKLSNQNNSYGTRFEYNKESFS
The target of assay [10] is NADPH oxidase 5 (Homo sapiens) (UniProt Q96PH1). Kind of assay: NOX5-dependent H2O2 signal modulators, primary screen, NOX inhibitor project, cell-based, HEK293-NOX5, Amplex Red fluorescence (AID 1161). The note with it: HEK293-NOX5, ionomycin, 45 min, higher = more signal.
Sequence of NADPH oxidase 5 (Homo sapiens) (Q96PH1 whole entry, looked up): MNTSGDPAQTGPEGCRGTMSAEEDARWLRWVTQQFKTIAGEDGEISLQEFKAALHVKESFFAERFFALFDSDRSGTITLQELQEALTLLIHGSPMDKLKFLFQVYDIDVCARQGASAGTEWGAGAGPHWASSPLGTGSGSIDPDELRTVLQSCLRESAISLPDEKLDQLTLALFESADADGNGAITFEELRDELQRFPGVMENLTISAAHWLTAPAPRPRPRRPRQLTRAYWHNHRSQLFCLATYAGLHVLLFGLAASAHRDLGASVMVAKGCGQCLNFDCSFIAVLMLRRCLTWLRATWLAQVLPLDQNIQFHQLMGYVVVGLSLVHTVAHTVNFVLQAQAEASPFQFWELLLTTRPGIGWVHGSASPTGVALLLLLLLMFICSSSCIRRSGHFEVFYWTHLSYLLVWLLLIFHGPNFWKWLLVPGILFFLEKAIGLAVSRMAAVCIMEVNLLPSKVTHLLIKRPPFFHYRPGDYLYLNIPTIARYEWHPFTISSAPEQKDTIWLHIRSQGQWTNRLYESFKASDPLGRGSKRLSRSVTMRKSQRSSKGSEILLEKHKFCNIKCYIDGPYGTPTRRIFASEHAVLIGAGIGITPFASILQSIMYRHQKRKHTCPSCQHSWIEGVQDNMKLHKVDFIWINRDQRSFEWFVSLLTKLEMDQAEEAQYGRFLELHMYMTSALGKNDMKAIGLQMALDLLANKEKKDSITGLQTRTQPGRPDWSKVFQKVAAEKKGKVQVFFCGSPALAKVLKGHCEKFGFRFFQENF
Assay [11] in a line: A549 cell viability effects, profiling panel, calcein-AM fluorescence, 48 h, basal (AID 1162). Note: test concentration not given here. The following applies: higher = more signal.
A short description of assay [12]: adipocyte viability effects, profiling panel, cell-based, 3T3-L1 adipocytes, calcein-AM fluorescence, 48 h, basal (AID 1163). Note: test concentration not given here. The note with it: 3T3-L1 adipocytes viability, higher = more signal.
Assay [13] is described as follows: HepG2 cell viability effects, profiling panel, calcein-AM fluorescence, 48 h, basal (AID 1164). Note: test concentration not given here. The following applies: higher = more signal.
A short description of assay [14]: MM1S cell viability effects, profiling panel, calcein-AM fluorescence, 48 h, basal (AID 1165).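 Note: viability of MM1S multiple myeloma cells under basal unstimulated conditions; test concentration not given here.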 The note with it: higher = more signal.
A short description of assay [15]: basal RPMI8226 viability, no added stimulus, profiling panel, cell-based, calcein-AM fluorescence, 48 h, PK04 Diversity Set (AID 1166).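 Note: cells grown under basal conditions without added stimulus; test concentration not given here.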 The following applies: RPMI8226 myeloma viability, higher = more signal.
Assay [16] in a line: basal HepG2 mitochondrial membrane potential changes, profiling panel, cell-based, JC-1 fluorescence, 24 h, 100 nL compound (AID 1167). Note: test concentration not given here. The following applies: higher = more signal.
Assay [17] in a line: basal 3T3-L1 adipocyte mitochondrial potential changes, profiling panel, cell-based, JC-1 fluorescence, 3T3-L1 adipocytes, 24 h, 100 nL compound (AID 1168). Note: test concentration not given here. The following applies: JC-1 mitochondrial fluorescence, higher = more signal, called active from +8 up or from −8 down.
Assay [18] in a line: basal RPMI8226 mitochondrial membrane potential changes, profiling panel, cell-based, JC-1 fluorescence, 24 h, 100 nL compound (AID 1169). Note: test concentration not given here. The note with it: RPMI8226 myeloma, JC-1 mitochondrial potential fluorescence, higher = more signal.
Assay [19] can be described thus: basal MM1S mitochondrial membrane potential changes, profiling panel, cell-based, JC-1 fluorescence, 24 h, 100 nL compound (AID 1170). Note: test concentration not given here. The note with it: higher = more signal.
A short description of assay [20]: A549 lung cancer cell viability effects, profiling panel, resazurin fluorescence, 24 h, PK04 Diversity Set (AID 1171). Note: test concentration not given here. The note with it: higher = more signal, called active from +8 up or from −8 down.

`CCOC(=O)[C@H](CC(C)C)NC(=O)CCC1CC(OC(=O)NCCc2ccc(F)cc2)CC2(CCCC(COC(=O)NCCOc3ccccc3)O2)O1` (stereo not given in full): the z-score is -0.221 (inactive) in assay [1]; 4.92 (inactive) in assay [3]; 0.394 (inactive) in assay [4]; 0.881 (inactive) in assay [5]; 0.323 (inactive) in assay [6]; 0.45 in assay [7]. Moreover, the z-score in assay [8] is 1.82 (inactive); in assay [9] it was 0.31 (inactive); in assay [10] it was 1.33; in assay [11], -0.331; in [12], 0.593; in assay [13] it was -2.7. Moreover, the z-score in assay [14] is -3.46; in assay [15], -3.56; in assay [16], -1.82; in assay [17], 1.04 (inactive); in assay [18], -0.462; in assay [19], -0.0103. In assay [20], the z-score is 0.169 (inactive). In assay [2], this compound came in with a composite z-score of -0.263.
On to `CO[C@H]1COC(=O)CCC[C@@H](C)[C@H](OC)COC(=O)[C@@H](C)NC(=O)CC=C[C@@H]1C`, for which the z-score in assay [1] is 0.312 (inactive); in assay [3], -0.806 (inactive); in assay [4] it was -0.912 (inactive); in assay [5], 0.565 (inactive); in [6], -1.59 (inactive); in [7], 1.05. Besides, the z-score in assay [8] was -1.18 (inactive); in assay [9], -2.55 (inactive); in [10] it was -1.3; in assay [11] it was -0.682; in assay [12], 1.07; in assay [13], -0.796. The z-score is 0.0819 in assay [14]; -1.04 in [15]; 1.95 in assay [16]; 1.34 (inactive) in [17]; 0.246 in assay [18]; -0.754 in [19]. The z-score in assay [20] was 1.02 (inactive). Besides, the composite z-score in [2] was -0.0969.
Turning to `C[C@H]1CC[C@H]2C(=O)OC(CO)CN2[C@@H]1c1ccc(Br)cc1` (stereo not given in full), the z-score in assay [1] is -0.565 (inactive); in assay [3] it was 0.382 (inactive); in assay [4], 0.675 (inactive); in [5], 0.647 (inactive); in [6] it was 0.223 (inactive); in [7], -0.42. Also, the z-score in assay [8] was 0.923 (inactive); in assay [9], -1.15 (inactive); in assay [10], 0.324; in assay [11], 0.228; in assay [12], 0.764; in assay [13], -0.592. For the same compound, the z-score in assay [14] was -2.22; in [15], 0.0966; in assay [16], 0.292; in [17] it was -0.18 (inactive); in assay [18], 0.859; in assay [19], 0.23. Also, the z-score in assay [20] is 0.746 (inactive). For the same compound, the composite z-score in assay [2] was -0.0918.
In the case of `COC(=O)[C@H]1[C@@H](O)[C@@]2(O)c3ccccc3O[C@@]2(c2ccccc2)[C@@H]1c1ccccc1`, the z-score in [1] is -0.262 (inactive); in [3], 0.249 (inactive); in [4] it was 0.454 (inactive); in [5] it was 0.296 (inactive); in [6], 0.148 (inactive); in assay [7] it was 0.0192. Also, the z-score in assay [8] is -0.481 (inactive); in assay [9] it was 0.526 (inactive); in assay [10], 0.152; in assay [11], -0.895; in assay [12] it was -0.535; in assay [13], -2.85. The z-score in assay [14] is -2.81; in assay [15], -3.1; in [16] it was -1.85; in assay [17], -0.144 (inactive); in assay [18], -0.231; in assay [19] it was -0.341. In addition, the z-score in [20] was -0.146 (inactive). This compound also showed a composite z-score in assay [2] of -0.193.
As for `CC(C)(C)N1C(=O)[C@H]2[C@H]3[C@H](O)C=CC(=O)[C@@H]3CC[C@H]2C1=O`, the z-score in assay [1] is -0.0926 (inactive); in assay [3] it was -0.007 (inactive); in assay [4], -0.566 (inactive); in assay [5] it was -0.562 (inactive); in assay [6], -0.43 (inactive); in assay [7], 0.0787. Besides, the z-score in assay [8] is 0.497 (inactive); in assay [9] it was -1.67 (inactive); in assay [10] it was -0.47; in assay [11], -0.269; in [12] it was 0.815; in [13] it was 0.282. Besides, the z-score in assay [14] is 0.326; in assay [15], 0.311; in assay [16] it was 0.102; in [17], -0.211 (inactive); in [18], -0.0172; in [19], 1.19. Further, the z-score in [20] was 0.0796 (inactive). This compound gave a composite z-score in assay [2] of -0.286.
Take `O=C1[C@H]2[C@H]3[C@H](O)[C@H](O)CC(=NOCc4ccccc4)[C@@H]3CC[C@H]2C(=O)N1Cc1ccc2c(c1)OCO2`: the z-score is 0.0628 (inactive) in assay [1]; 6.28 (inactive) in assay [3]; 1.02 (inactive) in assay [4]; 1.06 (inactive) in assay [5]; 0.354 (inactive) in assay [6]; 0.0008 in [7]. Moreover, the z-score was 1.09 (inactive) in assay [8]; 0.665 (inactive) in assay [9]; -1.01 in [10]; -0.152 in assay [11]; -0.121 in assay [12]; -0.937 in assay [13]. Further, the z-score in assay [14] is 0.266; in assay [15], -2.81; in [16] it was -0.335; in assay [17], 0.17 (inactive); in [18], -0.234; in assay [19], -0.0728. In addition, in [20], the z-score is 0.688 (inactive). In assay [2], this compound showed a composite z-score of 0.217.
Take `O=C1[C@H]2[C@H]3[C@H](O)[C@H](O)CC(=NOC[C@@H](O)COCc4ccco4)[C@H]3CC[C@H]2C(=O)N1Cc1ccccc1`: the z-score in assay [1] is 0.0413 (inactive); in assay [3] it was 0.376 (inactive); in assay [4], -0.599 (inactive); in assay [5] it was -0.409 (inactive); in [6], -1.53 (inactive); in [7], 1.43. The z-score in assay [8] was -0.0116 (inactive); in assay [9] it was 0.967 (inactive); in assay [10] it was 0.0182; in assay [11], 0.172; in [12], 0.194; in assay [13], -1.46. For the same compound, the z-score in assay [14] is 0.455; in [15], -2.06; in assay [16], 0.176; in [17], -0.161 (inactive); in [18], 0.714; in [19] it was -0.441. The z-score in assay [20] is 0.968 (inactive). The composite z-score in assay [2] is -0.154.
In the case of `C[C@@H](ON=C1[C@H]2CCn3c(=O)n(-c4ccccc4)c(=O)n3[C@H]2[C@H](O)[C@@H]2O[C@H]12)c1cn([C@@H]2COC[C@H]2O)nn1`, the z-score was -0.212 (inactive) in [1]; 0.595 (inactive) in assay [3]; 0.277 (inactive) in assay [4]; 0.0251 (inactive) in assay [5]; 0.122 (inactive) in assay [6]; -0.574 in assay [7]. The z-score in assay [8] is -0.183 (inactive); in assay [9] it was -0.242 (inactive); in assay [10] it was -0.461; in assay [11], 0.0219; in assay [12] it was -0.15; in assay [13], 0.373. The z-score in [14] was -0.289; in assay [15] it was -0.292; in assay [16], -0.377; in assay [17], -1.84 (inactive); in assay [18], -0.0731; in [19] it was -0.696. Further, the z-score in [20] was 0.0264 (inactive). In assay [2], the composite z-score was -0.255.
For `CCOC(=O)[C@H](CC(C)C)NC(=O)CCC1CC(OC(=O)NCc2ccc3c(c2)OCO3)CC2(CCCC(COC(=O)NCC3CCCCC3)O2)O1` (stereo not given in full), the z-score was 0.192 (inactive) in assay [1]; 1.35 (inactive) in [3]; 0.0043 (inactive) in assay [4]; -0.116 (inactive) in assay [5]; -0.0704 (inactive) in assay [6]; 0.542 in [7]. For the same compound, the z-score was -0.541 (inactive) in assay [8]; 0.563 (inactive) in assay [9]; 0.61 in [10]; 1.2 in assay [11]; -0.721 in assay [12]; -0.991 in assay [13]. The z-score was -1.2 in [14]; 0.599 in assay [15]; 0.498 in assay [16]; 0.368 (inactive) in [17]; -0.247 in assay [18]; -0.972 in [19]. Moreover, the z-score in assay [20] was 1.26 (inactive). In addition, the composite z-score in assay [2] was found to be 0.237.
